FadD28 FP inh = inhibitors of FadD28 bisubstrate probe binding, primary screen, biochemical, fluorescence polarization, single point. Mycobacterium tuberculosis FadD28 fatty-acid-AMP ligase. inhibition, % at 12.5 µM. actives 0.22% (n = 360,000); in the data active = inhibition above about 8.5%, passing the limit was not always enough
Yp Topo-I inh = Yersinia pestis topoisomerase I inhibitors, primary screen, biochemical, cleavage product accumulation, plate reader, single point; DNA topoisomerase I (Yersinia pestis CO92); Y. pestis Topo-I cleavage product accumulation; activity, % at 10 µM; actives 0.064% (n = 360,000); in the data active = activity above about 50%, passing the limit was not always enough
BioA inh = M. tuberculosis BioA enzyme inhibitors, primary screen, biochemical, plate reader, single point, HTS; purified M. tuberculosis BioA enzyme; inhibition, % at 9.99 µM; actives 0.096% (n = 360,000); AID 602481, 2012; in the data active = inhibition above about 40%
TcdB inh = TcdB glycohydrolase inhibitors, primary screen, biochemical, single point, plate reader. Toxin B (Clostridioides difficile), P18177. TcdB glycohydrolase enzymatic assay. inhibition, % at 9.99 µM. actives 0.24% (n = 350,000). AID 652162, 2013; in the data active = inhibition above about 10%
Vc quorum ag-1 = inducers of Vibrio cholerae quorum light production without autoinducers, primary screen, BH1578 luxS cqsA deficient, single point; activation, % at 18.7 µM; actives 0.16% (n = 350,000); V. cholerae BH1578 lux reporter, luminescence, 6 h; in the data active = activation mostly above about 9.7%, no sharp cut-off
Vc quorum ag-2 = V. cholerae lux activation without autoinducers – BH1578 luxS cqsA deficient, cherry-pick, plate reader, dose response. shares compounds with Vc quorum ag-1. V. cholerae BH1578 lux reporter, luminescence, 6 h. activation, % at 50 µM. 620 tested, under 10 active; call rule not given here
Numbers stand for hits; - = inactive; . = not tested or not shown; + = active, no number. An excerpt weighted towards active compounds, which were near 0.58% of everything screened.

SMILES | FadD28 FP inh | Yp Topo-I inh | BioA inh | TcdB inh | Vc quorum ag-1 | Vc quorum ag-2
Cn1cnc(CCNC(=O)C[C@@H]2CC[C@H]3[C@@H](COC[C@@H](O)CN3C(=O)Nc3ccc(F)cc3)O2)c1 | . | . | - | - | . | .
CCCCCc1c(C)nc(N2CCc3ccccc3C2)[nH]c1=O | - | - | - | . | 25 | -
CCN(Cc1ccccc1)C(=O)CN1C(=O)c2ccccc2C1=O | - | - | - | - | - | .
O=C(Nc1ccc(OCC(=O)N2CCOCC2)cc1)Nc1cccc(Cl)c1 | - | - | . | - | - | .
CN(c1ccccc1)S(=O)(=O)c1nnc(NC(=O)C2CCCCC2)s1 | - | - | - | - | 18.8 | -
O=C(C[C@@H]1CC[C@H](NC(=O)c2ccccc2)[C@@H](CO)O1)NCc1ccncn1 | . | . | - | - | . | .
CN1C(=O)NC(c2ccc(O)cc2)C2=C1CN(c1ccccc1)C2=O (stereo not given) | - | - | - | - | - | .
O=C(CCN1C(=O)c2ccccc2C1=O)N1CCN(C2c3ccccc3-c3ccccc32)CC1 | - | - | - | . | - | -
COc1ccc(-c2nc(N)ncc2Oc2ccccc2Br)c(O)c1 | - | - | - | . | 36 | -
N#C[C@@H]1[C@H](c2ccccc2-c2cccc(F)c2)[C@H](CO)N1C(=O)C1CCCC1 | . | . | . | - | . | .
O=C(C[C@@H]1CC[C@H]2[C@@H](COC[C@@H](O)CN2Cc2cccc(C(F)(F)F)c2)O1)NCc1ccc(F)cc1 | . | . | - | - | . | .
COc1ccc2c3c([nH]c2c1)[C@@H](CO)N(C(=O)Cc1ccccn1)CC31CCN(Cc2ccccn2)CC1 | . | . | . | - | . | .
O=C(Nc1ccc(S(=O)(=O)N2CCCCCC2)cc1)c1ccco1 | - | - | - | . | - | .
COCCCNC1=C(Cl)C(=O)c2ccccc2C1=O | - | - | - | - | - | .
CCCNC(=O)COC(=O)/C=C/c1ccco1 | - | - | . | - | + | -
COc1ccc(NC(=S)NC(=O)c2ccccc2Cl)cc1 | - | - | - | - | - | .
C[C@@H]1CN([C@@H](C)CO)C(=O)Cc2cc(NC(=O)Nc3ccc4c(c3)OCO4)ccc2O[C@H]1CN(C)S(=O)(=O)c1cccs1 | . | . | - | . | . | .
CC(C)(C)c1nc(N2CCN(C(=O)c3ccco3)CC2)c2nnn(Cc3ccccc3)c2n1 | - | - | - | . | 17 | -
COc1ccccc1NCC(=O)c1ccc(Cl)cc1 | - | 98 | . | - | - | .
Cc1cc(C)n2cc(COc3ccc4ccccc4c3)nc2n1 | - | - | . | - | + | -
Cn1c(SCC(=O)N2CCOCC2)nc2c(c1=O)SCC2 | - | - | - | - | - | .
COc1ccc(C2CC(=O)Oc3cc(C)cc(C)c32)cc1 (stereo not given) | - | - | - | - | - | .
CN(C(=O)Cn1cc(C(F)(F)F)cc(Cl)c1=O)C1CCS(=O)(=O)C1 (stereo not given) | - | - | - | - | - | -
CCc1sc(N(C(=O)Cc2ccccc2)c2cccc(F)c2)nc1-c1ccc(C)cc1 | - | - | - | . | - | -
CN1C(=O)c2cc(NC(=O)c3cnccn3)ccc2OC[C@@H]2O[C@H](CC(=O)NCC3CC3)CC[C@@H]21 | . | . | . | - | . | .
SMILES | FadD28 FP inh | Yp Topo-I inh | BioA inh | TcdB inh | Vc quorum ag-1 | Vc quorum ag-2
CCn1cc(C(=O)O)c(=O)c2cc(F)c(N3CCN(C(=S)NC(=O)c4ccc(F)cc4)CC3)cc21 | - | - | - | - | - | .
O=C(CN1CCN(c2ccc(F)cc2)CC1)Nc1cc(C(F)(F)F)ccc1Cl | - | - | - | . | 25.0 | -
CCCN1[C@@H]2c3ccc(C4=CCCC4)c(=O)n3C[C@H]1[C@H](CO)[C@H]2C(=O)NCc1ccccn1 | . | . | - | - | . | .
CC(=O)Nc1ccc(NC(=O)CC(c2ccccc2)c2ccccc2)cc1 | - | - | - | - | - | .
COc1ccc(OC)c(S(=O)(=O)N2CCC(C(=O)N3CCc4ccccc4C3)CC2)c1 | - | - | . | . | - | -
O=C(NCc1ccco1)C(C(=O)c1ccc(F)cc1)n1ccccc1=O (stereo not given) | - | - | - | - | - | .
COc1cccc(Nc2nc(NCCO)c3ccccc3n2)c1 | . | - | . | . | 40 | -
CCC(=O)N1CC[C@@H]2[C@H]1c1cc(-c3ccccc3)ccc1N(C)[C@@H]2CO | . | . | - | - | . | .
Cc1ccc(/C=C/C(=O)OCC(=O)NCCc2ccc(S(N)(=O)=O)cc2)o1 | - | - | - | - | 25.6 | -
CC(C)NC(=O)Nc1ccc2c(c1)C(=O)N([C@H](C)CO)C[C@@H](C)[C@H](CN(C)S(=O)(=O)c1ccccc1)OCCCC[C@H](C)O2 | . | . | - | - | . | .
Cc1onc(-c2ccccc2)c1C(=O)n1cccn1 | - | - | - | . | 22.0 | -
O=C(C[C@@H]1CC[C@H]2[C@@H](COC[C@H](O)CN2Cc2ccc(Oc3ccccc3)cc2)O1)Nc1nccs1 | . | . | - | - | . | .
COc1ccccc1NC(=O)c1nn(-c2ccc(Cl)cc2)ccc1=O | - | - | - | . | 25.0 | -
CC(C)CNC(=O)c1c2c(nc3ccccc13)-c1ccccc1CC2 | - | - | - | . | 16.7 | -
CC1Cc2nc(SCC(=O)N3CCN(c4ccccc4)CC3)n(C)c(=O)c2S1 (stereo not given) | - | - | - | - | - | .
COc1cccc(-c2nc(OC(C)C)c3ccccc3n2)c1 | - | - | - | . | 25.0 | -
Cc1ccc(C)n1-c1sc2c(c1C#N)CCC(C)C2 (stereo not given) | - | - | - | . | - | -
CNc1ccc(/C=C(\CCC(=O)O)c2nc3ccccc3s2)cc1[N+](=O)[O-] | - | - | . | . | - | .
CCCCn1c(=O)[nH]c(=O)c2c1nc(COc1ccc(C#N)cc1)n2CCC | - | - | . | . | - | -
Cc1noc(C)c1S(=O)(=O)N(C)C[C@H]1Oc2ccc(NS(=O)(=O)c3ccc(Cl)cc3)cc2C(=O)N([C@@H](C)CO)C[C@H]1C | . | . | - | - | . | .
Cc1cccc(OC(C)C(=O)NC2CCS(=O)(=O)C2)c1C (stereo not given) | - | - | - | . | - | -
COc1ccc(S(=O)(=O)N2CCCCC2)cc1NC(=O)c1ccc(OC)c(OC)c1 | - | - | - | - | - | -
COC(=O)c1cnn(-c2nc(-c3ccccc3)cs2)c1N | - | - | - | - | 70.0 | -
C[C@H](CO)N1C[C@H](C)[C@@H](CN(C)S(=O)(=O)c2ccccc2)Oc2c(NC(=O)Nc3ccc4c(c3)OCO4)cccc2C1=O | - | - | - | - | 109 | -
CC1CCc2nn(CC(=O)NC3CCCC3)cc2C1 (stereo not given) | - | - | - | - | + | -
CCCn1nnnc1SCC(=O)c1ccc2c(c1)OCCO2 | - | - | - | . | 65.1 | -
Nc1ccc(O)c2c1C(=O)c1ccccc1C2=O | - | - | - | - | - | .

Compound activity: PubChem, Broad Institute
